Source: PubChem BioAssay (National Center for Advancing Translational Sciences (NCATS))
A selection: hits, their analogues and other compounds. The true share with any hit is near 4.2%.
DNA Pol III inh: blocks replication by bacterial DNA polymerase III holoenzyme; reconstituted DNA polymerase III holoenzyme replication, biochemical; Potency, µM (top dose mostly 57.1 µM), for inactives: at the highest dose activity change, negative = inhibition; actives 0.25% (n = 71,000); AID 603; note: potency is the fitted concentration of half-maximal effect; % is set by controls: 0 for no effect and ±100 for the full control effect
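Reconstituted *E. coli* holoenzyme (0.35 nM Pol III, 1 nM beta, 154 nM SSB, 2 nM primase) was preincubated with compound for 15 min at RT. Synthesis on 1.4 nM ssM13Gori ran 35 min, then was stopped with PicoGreen/EDTA and read as dsDNA fluorescence.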
15-hLO inh: blocks human 15-lipoxygenase activity; Potency, µM (doses to about 57.1 µM), without a hit: top-dose activity change, negative = inhibition, actives largely listed as inhibitors; purified 15hLO-1, xylenol orange hydroperoxide absorbance; AID 887; actives 1.4% (n = 74,000); P16050; note: potency is the fitted concentration of half-maximal effect; % is set by controls: 0 for no effect and ±100 for the full control effect; nearly all actives have a fitted effect of over 55% in size
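Readout: Fe(III)-xylenol orange absorbance, 573-to-405 nm ratio as reaction progress. Enzyme 40 nM purified human 15hLO-1, substrate 50 uM arachidonic acid, 6 min RT after 15 min compound preincubation; Hepes pH 7.5 buffer with Triton X-100.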
ERK AVP block: inhibitors of vasopressin-stimulated ERK signaling pathway. AID 995. Potency, µM (top dose mostly 57.5 µM), for the others: at the top dose activity, negative = inhibition, most hits filed as inhibitors. HEK293-V1b, vasopressin-stimulated pERK AlphaScreen. actives 0.99% (n = 72,000); note: potency is the fitted concentration of half-maximal effect; % is set by controls: 0 for no effect and ±100 for the full control effect; nearly all actives have a fitted effect of over 55% in size
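V1b-HEK293 cells; cpd 30 min 37C; 25 nM vasopressin 5 min; lyse 10 min; AlphaScreen beads 5 hr RT. Normalized to DMSO basal and 25 nM vasopressin; AC50 by Hill fit.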
Hsp90 Hop PPI: changes Hsp90-Hop TPR2A binding signal, up or down; AlphaScreen TPR2A-His6 binding biotin-Hsp90 C-terminal peptide; Potency, µM (series often up to 57 µM), for the others: at the highest dose activity change, negative = inhibition; actives 0.44% (n = 71,000); AID 595; active = well fitted curve in either direction with a large enough effect; inconclusive = small, poorly fitted or top-dose-only effect, or another doubt; note: potency is the fitted concentration of half-maximal effect; % is set by controls: 0 for no effect and ±100 for the full control effect
TsaE inh: YjeE (TsaE) inhibition, E. coli. Potency, µM. actives 0.05% (n = 71,000). purified YjeE enzyme, qHTS inhibition assay. AID 605. P0AF67
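Purified YjeE (10 uM) with BODIPY Texas Red-labeled ADP probe (2 uM); compounds pin-transferred, 15 min at room temperature. Binding inhibition read as decreased fluorescence polarization; ADP titration as control.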
Tau fil binding: binders of human tau filaments; P10636; recombinant tau filaments, thioflavin S fluorescence, 15 h; filaments grown with octadecylsulfate alongside compound; Potency, µM (top dose mostly 57.1 µM), inactives show top-dose activity change, negative = inhibition; actives 2% (n = 71,000);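 note: potency is the fitted concentration of half-maximal effect; % is set by controls: 0 for no effect and ±100 for the full control effect; actives lower thioflavin S fluorescence by blocking filaments or displacing dye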
Target sequence (P10636 whole entry, looked up): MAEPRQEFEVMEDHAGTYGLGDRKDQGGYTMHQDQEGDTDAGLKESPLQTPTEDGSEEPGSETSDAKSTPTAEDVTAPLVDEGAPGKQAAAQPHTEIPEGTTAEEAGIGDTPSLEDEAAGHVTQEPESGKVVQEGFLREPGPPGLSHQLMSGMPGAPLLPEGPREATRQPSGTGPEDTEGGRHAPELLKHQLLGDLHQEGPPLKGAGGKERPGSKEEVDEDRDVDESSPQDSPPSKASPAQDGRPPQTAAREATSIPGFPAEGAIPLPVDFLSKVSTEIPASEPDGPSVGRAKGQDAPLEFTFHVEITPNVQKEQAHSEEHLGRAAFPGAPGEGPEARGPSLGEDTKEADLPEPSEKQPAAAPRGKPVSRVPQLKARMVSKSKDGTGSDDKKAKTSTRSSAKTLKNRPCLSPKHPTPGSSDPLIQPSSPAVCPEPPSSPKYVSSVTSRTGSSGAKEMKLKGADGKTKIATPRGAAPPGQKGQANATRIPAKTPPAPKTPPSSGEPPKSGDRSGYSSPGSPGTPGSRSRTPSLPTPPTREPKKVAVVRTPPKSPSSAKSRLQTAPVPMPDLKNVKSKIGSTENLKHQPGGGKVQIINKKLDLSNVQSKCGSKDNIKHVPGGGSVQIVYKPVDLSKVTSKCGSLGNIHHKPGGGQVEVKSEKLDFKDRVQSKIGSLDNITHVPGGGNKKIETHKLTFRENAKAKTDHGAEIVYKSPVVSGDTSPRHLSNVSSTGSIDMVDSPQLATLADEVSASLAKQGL
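ThS-based fibril read: tau 1 uM final, inducer ODS 30 uM final, 37 C for 15 h, ex 450/em 510 nm.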
An asterisk follows results filed as active; i = inactive; ? = inconclusive; . = no result shown; ! = a repeat was not active; [ ] = another dose, or the depositor's remark. Unless noted, calls come from the whole dose curve; as a rule, active = well fitted curve in the direction sought with a large enough effect; inconclusive = small, poorly fitted or top-dose-only effect, or another doubt; inactive = no such curve, though single readings can be large; an effect the other way counts as inactive or inconclusive.

SMILES	DNA Pol III inh	15-hLO inh	ERK AVP block	Hsp90 Hop PPI	TsaE inh	Tau fil binding
O=C1C=C2C=C[C@H]3C[C@@]2(O1)[C@H]1CCCCN31	-3%	10%[25.6 µM]	14%[25.7 µM]	-3%	i	-26%
COC(=O)c1c(C)ccc2c(O)c3c(cc12)C(=O)c1c2c(cc(O)c1C3=O)[C@@]1(C)O[C@@](C)(O2)[C@@H](O)[C@H](N(C)C)[C@H]1O	-10%[11.4 µM]	?	14%[11.5 µM]	-8%[11 µM]	i	4µM*
COC(=O)C1=C(C)NC(C)=C(C(=O)OC)C1c1ccccc1[N+](=O)[O-]	-2%	-14%	25µM*!	-3%	?	?
N#C/C(=C\c1ccc(O)c(O)c1)C(=O)NCCCNC(=O)/C(C#N)=C/c1ccc(O)c(O)c1	2.5µM*	3.2µM*	3%	2µM*	i	5%
c1ccc2c(c1)Sc1ccccc1N2C[C@H]1CN2CCC1CC2	-9%[11.4 µM]	-2%[11.4 µM]	-2%[11.5 µM]	1%[11 µM]	i	1.6µM*
COC(=O)[C@]1(C)CC[C@@]2(C)CC[C@@]3(C)C4=CC=C5C(=CC(=O)C(O)=C5C)[C@@]4(C)CC[C@@]3(C)C2C1 (stereo partly specified)	.	2µM*	-19%	.	.	.
c1cc2c(cc1C1OC[C@@H]3C(c4ccc5c(c4)OCO5)OCC13)OCO2 (stereo partly specified)	.	-8%	31%	.	.	.
Cc1cc(Cl)ccc1O	-7%	-3%	-10%	-4%	i	-16%
COc1cc2c(cc1O)CCNC2C (stereo unspecified)	.	10%	-2%	.	.	.
Cc1ccc(S(=O)(=O)N(C)CCCC(=O)N2CCN(c3ccccn3)CC2)cc1	-3%	?	25µM*	-2%	i	12%
O=C(O)Cc1ccc(OCCNC[C@H](O)c2ccccc2)cc1	.	?	22%	.	.	.
CCN1C(=O)/C(=C2\C=Cc3ccccc3N2CC)OC1=S	0%	-29%	16µM*	-18%	i	1µM*
O=c1cccc2n1CC1CC2CN2CCCC[C@H]12 (stereo partly specified)	.	-4%[25.6 µM]	-10%	.	.	.
Oc1ccc(Cl)cc1Sc1cc(Cl)ccc1O	-9%[11.4 µM]	4µM*	-14%[11.5 µM]	-5%[11 µM]	i	5%[11.4 µM]
CCCCc1ccc(C(=O)O)nc1	1%	10%[25.6 µM]	3%	2.5µM*	i	?
CCc1nc(CNC(=O)c2cc(OC)c(OC)c(OC)c2)no1	-7%	10µM*	-2%	-5%	i	11%
C[n+]1c(/C=C\c2ccc(O)c3ncccc23)[se]c2ccccc21	-8%[11.4 µM]	9%[11.4 µM]	-5%[11.5 µM]	3.2µM*	i	?
C[C@@H]1O[C@@H](O[C@H]2C[C@@H](O)[C@@]3(CO)[C@H]4[C@H](O)C[C@]5(C)[C@@H](C6=CC(=O)OC6)CC[C@]5(O)[C@H]4CC[C@@]3(O)C2)[C@@H](O)[C@H](O)[C@H]1O	-4%[11.4 µM]	20%[11.4 µM]	-10%[11.5 µM]	-3%[11 µM]	i	3%[11.4 µM]
COc1ccc(N2C(=O)C(Cl)=C(N3CCN(Cc4ccccc4)CC3)C2=O)cc1	4%	-7%	?	?	i	-4%
CCNCCC1(CC)C(=O)NC(=O)NC1=O	-4%[11.4 µM]	-7%[11.4 µM]	12%[11.5 µM]	-2%[11 µM]	i	-8%[11.4 µM]
Oc1ccc([C@H](O)[C@@H]2CCCCN2)cc1O	-12%[11.4 µM]	-1%[11.4 µM]	-10%[11.5 µM]	-3%[11 µM]	i	0%[11.4 µM]
Nc1ccnn1C1CCNCC1	-5%	65%	32%	7%	i	25µM*
O=Cc1ccccc1	1%	4%	2%	-3%	i	2%
Nc1ccc(Cl)cc1N	-1%	?	4%	-5%	i	2.5µM*
O=C(O)/C=C\c1ccc[c]([Sb](=[O])([OH])[OH])c1	0.2µM*	-26%[11.4 µM]	6%[11.5 µM]	-8%[11 µM]	i	5%[11.4 µM]
SMILES	DNA Pol III inh	15-hLO inh	ERK AVP block	Hsp90 Hop PPI	TsaE inh	Tau fil binding
COc1ccc2c(c1)CCC1[C@@H]2CCC2(C)[C@@H](NCCCCCCN3C(=O)C=CC3=O)CC[C@@H]12 (stereo partly specified)	-4%	13µM*	7%	-9%	i	?
CCCN(CCC)[C@H]1CCc2c(F)ccc(O)c2C1	-9%	?	?	-6%	i	-4%
CN[C@@H](C)[C@@H](O)c1ccccc1	-6%	0.4µM*	-22%	?	i	-3%
Nc1cc(Cl)ccc1O	-11%	1.6µM*	?	?	i	?
CC(C)(C)OO	1%	6%	9%	-2%	i	1%
N#CC(C#N)=Cc1ccc([N+](=O)[O-])c(O)c1	-3%	-25%	15%	-17%	i	2%
CCC(=Nc1ccc(OC)cc1OC)c1c(O)n(C2CCCCC2)c(=O)[nH]c1=O	3%	?	-28%	-17%	i	10µM*
CC(Cl)(Cl)Cl	0%	1%	4%	-4%	i	-6%
CCC1/C=C/C=CCC(C)C(O)[C@@](C)(O)C(=O)C(C)C(O)C(C)C(=O)C(C)C(O)C(C)C=CC(=O)O[C@H]2C(C)C(CC1)O[C@]1(CCC(C)C(CC(C)O)O1)C2C (stereo partly specified)	.	-12%	4%	.	.	.
O=[N+]([O-])c1ccccc1-c1ccccc1	0%	21%	10%	1%	i	4%
Oc1cccc2cccnc12	-13%[11.4 µM]	15%[11.4 µM]	9%[11.5 µM]	10µM*!	i	9%[11.4 µM]
CCOP(=S)(OCC)SCSC(C)(C)C	-4%	-26%	-26%	-1%	i	-8%
CCCCCCCCc1ccc(O)cc1	-6%	-15%	.	2%	i	-3%
CNC(C)C(O)c1ccccc1 (stereo unspecified)	.	-3%	9%	.	.	.
Cc1ccc(-n2c(O)c(C=NC3CCCCC3N)c(=O)[nH]c2=O)cc1C (stereo unspecified)	3%	2%	6%	-11%	i	11%
c1ccc2c(CCNC3=NCCC3)c[nH]c2c1	?	13µM*	-14%	-7%	i	-2%
[Cd+2].[Cl-].[Cl-]	0.063µM*	13µM*	-9%	-10%	?	5%
O=[As](O)(O)c1ccc(Cc2ccc([As](=O)(O)O)cc2)cc1	-4%[11.4 µM]	?	1%[11.5 µM]	-5%[11 µM]	i	-5%[11.4 µM]
COc1cc(N)ccc1Cc1ccc(N)cc1OC	-7%	-2%	?	-13%	i	25µM*
COC(=O)[C@@H]1c2cc3c(c(O)c2[C@@H](O)C[C@]1(C)O)C(=O)c1c(O)cc2c(c1C3=O)O[C@H]1O[C@@]2(C)[C@@H](O)[C@H](N(C)C)[C@H]1O	-8%[11.4 µM]	?	3%[11.5 µM]	-6%[11 µM]	i	-18%[11.4 µM]
CN1CCC2=C[C@H](O)[C@@H]3OC(=O)c4cc5c(cc4[C@H]3[C@H]21)OCO5	-4%[25.6 µM]	9%[25.6 µM]	-9%[25.7 µM]	0%[26 µM]	i	5%[25.6 µM]
Nc1cc(Cl)ccc1Cl	3%	-5%	7%	-1%	i	-1%
O=C1C(Cl)=C(N2CCCCCC2)C(=O)N1c1ccccc1	-1%	5µM*	31%	25%	i	-22%
